Laboratory results from PubChem BioAssay (NCATS).
Records with an inconclusive call do not appear. The source made the active and inactive calls. The call rests on the fitted dose curve; in most records, active means well fitted cell-killing curve with a large enough effect; inconclusive means small, poorly fitted or top-dose-only effect; inactive means flat fitted curve, though single readings scatter.

What was measured:
[1] = Cell Viability - LYMP2-017 (AID 972); further: series mostly up to about 92 µM; nearly all actives have a fitted effect of over 55% in size
Outline: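 Luminescent ATP read-out (CellTiter-Glo, 30 min RT) reports viable cell number. Cells: human lymphoblastoid line, 2500 per well, 5 hr preincubation, 24 hr compound exposure at 37 C. AC50 is derived from qHTS concentration-response data using the standard Hill model.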

[2] = Cell Viability - LYMP2-019 (AID 973); further: nearly all actives have a fitted effect of over 55% in size
Outline: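 qHTS, 1536-well; 2500 cells/well; 5 hr pre-incubation, 24 hr compound exposure, 37 C; CellTiter-Glo added, 30 min RT; luminescence read; AC50 via standard Hill equation.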

[3] = Cell Viability - LYMP2-021 (AID 974);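 further: compound exposure lasts 24 hours at 37 °C; nearly all actives have a fitted effect of over 55% in size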
Description: NIH Chemical Genomics Center [NCGC]
NIH Molecular Libraries Screening Centers Network [MLSCN]
National Institutes of Environmental Health Sciences [NIEHS]
National Toxicology Program [NTP]
We have developed a 1536-well cell-based assay for quantitative high throughput screening (qHTS) against a number of cell lines to determine in vitro cytotoxicity of small molecules. This particular assay uses a human lymphoblastoid cell line (LYMP2-021) purchased from Coriell Institute for Medical Research.
NCGC Assay Protocol Summary:
The CellTiter-Glo luminescent cell viability assay (Promega) is a homogeneous method to measure the number of viable cells in culture. The end point readout of this assay is based on quantitation of intracellular ATP, an indicator of metabolic activity, using the luciferase reaction. […]
Using the CellTiter-Glo luminescent cell viability assay, the amount of cellular ATP was measured in the lymphoblastoid cell line with complete culture medium following compound treatment for 24 hours. […] Library compounds were measured for their ability to cause acute toxicity in the cell line, as reflected by a decrease in intracellular ATP levels, in a concentration-dependent manner. […] AC50 values were determined from concentration-response data modeled with the standard Hill equation. […]
8. Detection; Luminescence; Viewlux plate reader […]

[4] = Cell Viability - LYMP2-023 (AID 975);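 further: cellular ATP measured by luciferase luminescence as viability proxy; series mostly up to about 92 µM; nearly all actives have a fitted effect of over 55% in size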
Outline: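 CellTiter-Glo luminescence after 30 min at room temperature; decrease in intracellular ATP reflects toxicity. Cells: human lymphoblastoid line, 2500/well, 24 hr compound exposure at 37 C. AC50 fitted to standard Hill equation from concentration-response.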

[5] = Cell Viability - LYMP2-025 (AID 976); further: series mostly up to about 92 µM
Outline: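 CellTiter-Glo luminescence (cellular ATP) after 24 h compound exposure at 37 C; LYMP2-025 human lymphoblastoid cells, 2500/well, complete medium. Tetraoctylammonium bromide positive control. AC50 by Hill equation fit of qHTS concentration-response.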

[6] = Cell Viability - LYMP2-002 (AID 977); further: series mostly up to about 92 µM
Outline: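 Human lymphoblastoid cells (2500/well) in complete medium were preincubated 5 hr at 37 C, then exposed to compounds for 24 hr at 37 C. Intracellular ATP was read by CellTiter-Glo luminescence; AC50 came from Hill-equation concentration-response fits.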

[7] = Cell Viability - LYMP2-006 (AID 978); further: series mostly up to about 92 µM; nearly all actives have a fitted effect of over 60% in size
Outline: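 Human lymphoblastoid cells (LYMP2-006), 2500/well in complete medium, were treated with compound for 24 hr at 37 C. Cellular ATP was read by CellTiter-Glo luminescence after 30 min, and AC50 values came from Hill-equation fits of concentration-response data.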

[8] = Cell Viability - LYMP2-007 (AID 979);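 further: cells exposed to compound for 24 h before reading; nearly all actives have a fitted effect of over 60% in size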
Outline: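 qHTS cytotoxicity: 2500 cells/well, 5 hr 37 C settle, compound 24 hr 37 C, CellTiter-Glo 30 min RT, luminescence. Decrease in ATP = toxicity. AC50 by standard Hill equation; tetraoctylammonium bromide positive control.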

[9] = Cell Viability - LYMP2-008 (AID 980); further: nearly all actives have a fitted effect of over 60% in size
Outline: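 Luminescent ATP read-out (CellTiter-Glo, 30 min RT) after 24 hr compound exposure at 37 C of human lymphoblastoid cells in complete medium. Decrease in ATP taken as cytotoxicity; AC50 derived by standard Hill fit of qHTS concentration-response data.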

[10] = Cell Viability - LYMP2-010 (AID 981); further: nearly all actives have a fitted effect of over 55% in size
Outline: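 qHTS cytotoxicity, 1536-well: 2500 cells/well, 5 hr settle, 24 hr compound at 37 C, CellTiter-Glo 30 min RT, luminescence read. Decrease in ATP = toxicity; AC50 via standard Hill equation. Positive control tetraoctylammonium bromide.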

Measured: outcome

NC(=O)c1ccccc1
inactive: [1] | [2] | [3] | [4] | [5] | [6] | [7] | [8] | [9] | [10]

CC(=O)C(C)=O
inactive: [1] | [2] | [3] | [4] | [5] | [6] | [7] | [8] | [9] | [10]
